In PubChem BioAssay (NCI) one finds growth data, which are given here for 14 molecules.

SMILES strings stand for the structures. This is part of a sample that, as a whole, favours compounds with a hit. Of some 83,000 tested, about 20% had one in any assay.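 Interpretation: 100, growth as untreated; towards 0, rising growth inhibition; 0, no net growth; 0 to -100, cell death. Compounds scoring below 10 were considered active.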 Unmarked numbers belong to inactive results. Activity calls are given as the source filed them.

What all share (assay): NCI-60 one-dose screen, 48 h (100 = growth as untreated, 0 = no growth, -100 = all killed)
What all share (conditions): 10 µM unless noted

Test [1] has as its system T-47D breast.
In test [2] the test system is BT-549 breast.
The subject of test [3] is MDA-MB-435 melanoma.
Test [4] relates to SW-620 colon.
Test [5] deals with MCF7 breast.
In test [6] the test system is HCT-116 colon.
Test [7] relates to HCC-2998 colon.
In test [8] the test system is KM12 colon.

Turning to `Clc1ccc(CN2COc3c(ccc4cccnc34)C2)cc1Cl`, the growth in test [1] was 5.72% (active); in test [2], 8.99% (active); in test [3], 12.8%; in test [4], 18%; in test [5], 12.6%; in test [6], -39.1% (active). For the same molecule, the growth was -25.4% (active) in test [7] and 7.75% (active) in test [8].
In the case of `COc1ccc(-c2ccc(NC(=O)Nc3ccc(Cl)c(C(F)(F)F)c3)c(C)n2)cc1`, the growth in test [1] was 21.5%; in test [2], 66.2%; in test [3] it was 71.9%; in test [4], 67%; in test [5], 36.7%; in test [6], 23.7%. In addition, the growth in test [7] was 69.2%; in test [8] it was 37.4%.
Regarding `CC(CCC(=O)O)[C@H]1CCC2C3C(=O)C[C@@H]4CC(=O)CC[C@]4(C)C3CC(=O)[C@@]21C` (some centres not stated), the growth was 97% in test [1]; 112% in test [2]; 96.5% in test [3]; 98.7% in test [4]; 105% in test [5]; 112% in test [6]. For the same molecule, the growth is 103% in test [7] and 108% in test [8].
As to `COc1ccc(/C=N/C2=NNC(C)(c3ccccc3O)N2C(Cc2c[nH]c3ccccc23)C(=O)O)cc1` (configuration not stated), the growth in test [1] was 12.9%; in test [2], 21.6%; in test [3] it was 3.69% (active); in test [4], 17.2%; in test [5], 13.1%; in test [6] it was 10.8%. For the same molecule, the growth in test [7] is 47.7%; in test [8], 13.1%.
Turning to `C=C1C(=O)O[C@H]2[C@H]1CC/C(COC(=O)CCCC(=O)OC/C1=C/CC[C@@]3(C)O[C@H]3[C@H]3OC(=O)C(=C)[C@@H]3CC1)=C\CC[C@@]1(C)O[C@@H]21`, the growth in test [1] is 14.9%; in test [2] it was -4.94% (active); in test [3] it was 4.28% (active); in test [4], -35.9% (active); in test [5], 8.68% (active); in test [6] it was -53% (active). For the same molecule, the growth is 64.9% in test [7] and 26% in test [8].
For the molecule `C/C(=N/O)c1ccc(NC(=O)Cn2nc(-c3ccc(Cl)cc3)nc2N)cc1`, the growth is 87% in test [1]; 116% in test [2]; 109% in test [3]; 104% in test [4]; 84.9% in test [5]; 107% in test [6]. The growth in test [7] was 103%; in test [8], 98.4%.
Regarding `CCOC(=O)c1[nH]c(-c2ccc(Cl)cc2)cc1-c1cccnc1`, the growth is 5.56% (active) in test [1]; 29.4% in test [2]; -38% (active) in test [3]; 25.4% in test [4]; 22.2% in test [5]; 9.8% (active) in test [6]. For the same molecule, the growth in test [7] was 29.9%; in test [8], 19.8%.
With `COc1cc(-c2nc3sc(C)cn3c2/C=C2\C(=O)Nc3ccccc32)c(Br)c(OC)c1OC`, the growth in test [1] was 51.5%; in test [2], 14.8%; in test [3], -8.78% (active); in test [4], 21.2%; in test [5], 1.61% (active); in test [6], 22%. Further, the figures for the growth in test [7] and in test [8] were 97% and 15.1%, respectively.
Consider `COc1cc(Br)c(-c2nc(-c3ccccc3)c(-c3ccccc3)n2Cc2ccccc2)cc1OC`, for which the growth is 35.8% in test [1]; 75.9% in test [2]; 59.8% in test [3]; 73.4% in test [4]; 38.3% in test [5]; 30.3% in test [6]. For the same molecule, the growth in test [7] is 67.9%; in test [8], 49.6%.
Regarding `NS(=O)(=O)c1ccc(CCN2C(=O)/C(=C\c3ccc(Cl)cc3)C=C2c2ccc(Oc3ccccc3)cc2)cc1`, the growth in test [1] was 66.7%; in test [2], 92.2%; in test [3] it was 78.8%; in test [4] it was 83%; in test [5], 39.3%; in test [6], 65%. Moreover, the figures for the growth in test [7] and in test [8] were 89% and 62.4%, respectively.
As to `Cc1cc(C)c(O)c(C(=O)CC(Br)C(=O)O)c1` (configuration not stated), the growth is 92.9% in test [1]; 97.6% in test [2]; 102% in test [3]; 116% in test [4]; 66.6% in test [5]; 99.3% in test [6]. In addition, the growth in test [7] was 93.3%; in test [8], 97.9%.
As to `O=C(Nc1cccc(-n2ccc3c(NC(=O)c4ccccc4)ncnc32)c1)Nc1ccc(Cl)c(C(F)(F)F)c1`, the growth in test [1] is 21.6%; in test [2], 45.9%; in test [3], -7.53% (active); in test [4], 41.3%; in test [5], 20%; in test [6], 17%. Further, the growth in test [7] was 40.8%; in test [8] it was 12.5%.
Regarding `C=CC(=O)Nc1cccc(Nc2nc(Nc3ccc(OCCOC(F)F)cc3)ncc2F)c1`, the growth in test [1] was 32.8%; in test [2] it was 24.5%; in test [3], 9.37% (active); in test [4] it was 19%; in test [5], 23.9%; in test [6], 36%. The growth in test [7] was 35.8%; in test [8], 37.4%.
On to `CCCCCC/C=N/Nc1ccc([N+](=O)[O-])cn1`, for which the growth in test [1] was 88.4%; in test [2], 96.2%; in test [3], 101%; in test [4] it was 102%; in test [5] it was 90.7%; in test [6], 84.7%. The growth was 85.9% in test [7] and 99.5% in test [8].
